{"source": "ChEMBL document CHEMBL3988442", "about": "“University of Dundee, Small-Polar-MMV Screening Library” (2021)", "experiment": "In vitro enzyme assay to detect hydrolysis of chlorophenol red-beta-D-[…] directly proportional to the number of Toxoplasma stably expressing beta-galactosidase", "type": "functional, organism-based, Toxoplasma gondii", "design": "scale not given: in the data most compounds retested in dose-response had high values", "note": "Out of some 85,000 compounds screened, about 440 (0.52%) showed an effect of 50% or more. What follows is part of a selection rich in strong results, with near analogues and random picks from the rest."}
{"smiles": "OCCN(CCO)Cc1ccc(Br)c2cccnc12", "values": [{"measurement": "Percent Effect", "setting": "10 µM", "result": 9.5, "unit": "%"}]}
{"smiles": "N[C@@H]1CC[C@@H]1NC(=O)c1scc2c1OCCO2", "values": [{"measurement": "Percent Effect", "setting": "50 µM", "result": -7.783, "unit": "%"}]}
{"smiles": "CC(C)(C(=O)N1CCC(N)CC1)c1cccc(F)c1", "values": [{"measurement": "Percent Effect", "setting": "50 µM", "result": 80.98, "unit": "%"}]}
{"smiles": "Cc1noc(CCCNC(=O)c2ccon2)n1", "values": [{"measurement": "Percent Effect", "setting": "50 µM", "result": 62.73, "unit": "%"}]}
{"smiles": "OC1(c2ccccc2Cl)CCNCC1", "values": [{"measurement": "Percent Effect", "setting": "50 µM", "result": 6.16, "unit": "%"}]}
{"smiles": "CCOc1cccc(OCCNCCN)c1", "values": [{"measurement": "Percent Effect", "setting": "50 µM", "result": 3.655, "unit": "%"}]}
{"smiles": "Cc1cccc(Cn2cc(Br)c(NS(C)(=O)=O)n2)c1", "values": [{"measurement": "Percent Effect", "setting": "10 µM", "result": 46.94, "unit": "%"}]}
{"smiles": "C1CC(C2CNC2)CCO1", "values": [{"measurement": "Percent Effect", "setting": "50 µM", "result": 67.45, "unit": "%"}]}
{"smiles": "Cc1ncc(CN2CCOC(c3ccc(-c4ccccc4F)cn3)C2)s1", "note": "(stereo unspecified)", "values": [{"measurement": "Percent Effect", "setting": "10 µM", "result": 56.75, "unit": "%"}]}
{"smiles": "O=C(NCCN1CCOCC1)c1ccc(-n2ccc3ccccc32)s1", "values": [{"measurement": "Percent Effect", "setting": "10 µM", "result": -1.22, "unit": "%"}]}
{"smiles": "CCN(CC)CCCNCC1CCOC(C)(C)C1", "note": "(stereo unspecified)", "values": [{"measurement": "Percent Effect", "setting": "10 µM", "result": 1.68, "unit": "%"}]}
{"smiles": "Cc1oc(C(C)C)cc1C(=O)N1CCN(c2cnn(C)c(=O)c2)CC1", "values": [{"measurement": "Percent Effect", "setting": "10 µM", "result": 15.5, "unit": "%"}]}
{"smiles": "COc1ccccc1CC#N", "values": [{"measurement": "Percent Effect", "setting": "50 µM", "result": 14.35, "unit": "%"}]}
{"smiles": "NCC(c1ccc(Cl)cc1)N1CCc2sccc2C1", "note": "(stereo unspecified)", "values": [{"measurement": "Percent Effect", "setting": "10 µM", "result": 32.54, "unit": "%"}]}
{"smiles": "CN(C)S(=O)(=O)N(CCCO)c1ccccc1Br", "values": [{"measurement": "Percent Effect", "setting": "50 µM", "result": -12.8, "unit": "%"}]}
{"smiles": "CCCc1nc(NCCCOCC)c2c(n1)c(C)nn2CC", "values": [{"measurement": "Percent Effect", "setting": "10 µM", "result": 72.53, "unit": "%"}]}
{"smiles": "CCCc1ccc(CN2CCC(NC(C)=O)C2)o1", "note": "(stereo unspecified)", "values": [{"measurement": "Percent Effect", "setting": "50 µM", "result": 2.217, "unit": "%"}]}
{"smiles": "COCC(=O)Nc1ccnn1-c1ccc(Cl)cc1", "values": [{"measurement": "Percent Effect", "setting": "10 µM", "result": 75.67, "unit": "%"}]}
{"smiles": "COc1ccccc1NCC(=O)NCC(C)(O)C(C)C", "note": "(stereo unspecified)", "values": [{"measurement": "Percent Effect", "setting": "50 µM", "result": 0.7495, "unit": "%"}]}
{"smiles": "Cc1cc(C(=O)N2CCN(c3nc4c(C(C)C)cccc4s3)CC2)on1", "values": [{"measurement": "Percent Effect", "setting": "10 µM", "result": 83.09, "unit": "%"}]}
{"smiles": "COc1ccccc1CC1CCCN(C(=O)c2cc[nH]n2)C1", "note": "(stereo unspecified)", "values": [{"measurement": "Percent Effect", "setting": "10 µM", "result": 4.307, "unit": "%"}]}
{"smiles": "OC1(Cc2ccccc2F)CCNCC1", "values": [{"measurement": "Percent Effect", "setting": "50 µM", "result": -5.436, "unit": "%"}]}
{"smiles": "Cc1ccc(CN2CCC(N)C2=O)cc1", "note": "(stereo unspecified)", "values": [{"measurement": "Percent Effect", "setting": "50 µM", "result": 0.3266, "unit": "%"}]}
{"smiles": "CC(N)c1nnc2ccccn12", "note": "(stereo unspecified)", "values": [{"measurement": "Percent Effect", "setting": "50 µM", "result": 17.22, "unit": "%"}]}
{"smiles": "COCC1CN(C(=O)Cc2cccs2)Cc2nnn(C)c21", "note": "(stereo unspecified)", "values": [{"measurement": "Percent Effect", "setting": "10 µM", "result": 4.219, "unit": "%"}]}
{"smiles": "CN(Cc1cc(C#N)cs1)Cc1nccn1C", "values": [{"measurement": "Percent Effect", "setting": "50 µM", "result": -7.444, "unit": "%"}]}
{"smiles": "CCS(=O)(=O)c1cccc(CN)c1", "values": [{"measurement": "Percent Effect", "setting": "50 µM", "result": 21.69, "unit": "%"}]}
{"smiles": "Cc1nn(CCO)c(NC(C)c2nccs2)c1C", "note": "(stereo unspecified)", "values": [{"measurement": "Percent Effect", "setting": "50 µM", "result": -2.968, "unit": "%"}]}
{"smiles": "CNS(=O)(=O)c1ccc(C(=O)NCC(C)(C)N(C)C)o1", "values": [{"measurement": "Percent Effect", "setting": "50 µM", "result": -2.111, "unit": "%"}]}
{"smiles": "Cn1nc(CC#N)c2ccccc21", "values": [{"measurement": "Percent Effect", "setting": "50 µM", "result": -11.92, "unit": "%"}]}
{"smiles": "CN(C)c1cc(CNC(=O)c2ccncc2)ccn1", "values": [{"measurement": "Percent Effect", "setting": "50 µM", "result": -1.688, "unit": "%"}]}
{"smiles": "CCN(CCN(C)C)C(=O)c1cn(CCN)nn1", "values": [{"measurement": "Percent Effect", "setting": "50 µM", "result": 2.797, "unit": "%"}]}
{"smiles": "Cc1nc2ccccc2nc1NCc1cccc(OCC2CCCO2)c1", "note": "(stereo unspecified)", "values": [{"measurement": "Percent Effect", "setting": "10 µM", "result": 17.15, "unit": "%"}]}
{"smiles": "c1ccc(N2CCCC2)nc1", "values": [{"measurement": "Percent Effect", "setting": "50 µM", "result": -4.186, "unit": "%"}]}
{"smiles": "Cn1cc(CN2CC(C(=O)Nc3ccccc3)C3(CCOCC3)C2)cn1.O=C(O)C(F)(F)F", "note": "(stereo unspecified)", "values": [{"measurement": "Percent Effect", "setting": "10 µM", "result": -1.627, "unit": "%"}]}
{"smiles": "COc1ccccc1CNC(=O)C1=NN(c2ccc(C)cc2)C(=O)CN1", "values": [{"measurement": "Percent Effect", "setting": "10 µM", "result": 57.58, "unit": "%"}]}
{"smiles": "CCN(CC)CCOC1CCNCC1", "values": [{"measurement": "Percent Effect", "setting": "50 µM", "result": -2.471, "unit": "%"}]}
{"smiles": "CCn1cc(NC(=O)c2cc(C)nc(N3CCOCC3)n2)cn1", "values": [{"measurement": "Percent Effect", "setting": "10 µM", "result": 48.82, "unit": "%"}]}
{"smiles": "CNCC(=O)Nc1cc(Cl)c(OCCOC)c(Cl)c1", "values": [{"measurement": "Percent Effect", "setting": "50 µM", "result": -0.6689, "unit": "%"}]}
{"smiles": "NC(=O)c1ccc(NC(=O)CCN2CC(O)C2)cc1", "values": [{"measurement": "Percent Effect", "setting": "50 µM", "result": -17.28, "unit": "%"}]}
{"smiles": "Oc1cccc(-c2cc(C3CCN(Cc4cncnc4)C3)ccn2)c1", "note": "(stereo unspecified)", "values": [{"measurement": "Percent Effect", "setting": "10 µM", "result": 0.5564, "unit": "%"}]}
